Screens deposited in PubChem by National Center for Advancing Translational Sciences (NCATS).
This is a sample that favours compounds with a hit; in the whole collection about 3.7% have one here.
DRD3 antagonist – D3 dopamine receptor (human) antagonism; P35462; D3R cells, DiscoveRx beta-arrestin luminescence, antagonist mode; hits give low values; max response, negative = inhibition, %; 360,000 compounds, 2.5% hits; AID 652054; in the data active = max response below about -50%; inconclusive = no clear call, values can overlap the other calls; also: % is scaled to controls: 0 for no effect and ±100 for the full control effect
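Cells expressing the human receptor were seeded at 1500 cells/well, incubated overnight at 37 degrees C in 5% CO2, then exposed to library compounds with dopamine controls for 90 minutes at 37 degrees C before luminescent detection.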
B2AR arrestin – agonists driving beta-arrestin recruitment to human beta2-adrenergic receptor. beta-arrestin recruitment to beta2AR, cell-based reporter. Potency, µM (top dose mostly 46.1 µM), inactives show at the highest dose activation, actives largely listed as activators. 330,000 compounds, 0.02% hits. AID 492947;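 also: potency is read from the fitted curve at half-maximal effect; 0% = DMSO controls and full agonism = EC100 isoproterenol or metaproterenol; nearly all actives have a fitted effect of over 65% in size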
BRCA1 expr act – activators of BRCA1 expression | MCF7-BRCA1-FFLuc reporter, luminescence, 48 h; response scale: scaled: vehicle 0%, 10 µM genistein 100% | Potency, µM (top dose mostly 46.1 µM), for inactives: at the top dose activation, hits mostly activators | 380,000 compounds, 1.1% hits; also: potency is read from the fitted curve at half-maximal effect; nearly all actives have a fitted effect of over 80% in size
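MCF7 cells carrying a BRCA1-firefly luciferase reporter (2000 cells/well, phenol-red free MEM) were attached for 2 h at 37 °C, then given compounds for 48 h. Luminescence was read 15 min after luciferase reagent; activity normalized to genistein (10 microM) and DMSO.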
PTHR1 agonist – agonists of human PTHR1 parathyroid hormone receptor; HEK293 GP2 PTHR1 cells, GloSensor cAMP luminescence, 1 h; Potency, µM (series often up to 115 µM), inactives show top-dose activation, usual class: activators; 410,000 compounds, 0.075% hits; AID 743266; also: potency is read from the fitted curve at half-maximal effect; nearly all actives have a fitted effect of over 55% in size
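HEK-293-derived GP2 cells expressing PTHR1 and a GloSensor cAMP reporter, 3,000/well, plated overnight, given luciferin plus IBMX (each 0.5 mM as added) for 1 h at 37 °C, then compound for 1 h at 37 °C. Luminescence was read after 15 min at room temperature.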
DRD3 agonist – agonists of human D3 dopamine receptor; D3R DiscoveRx beta-arrestin cells, luminescence, 90 min; max activation, %; P35462; 410,000 compounds, 0.58% hits; in the data active = max activation above about 30%; also: 0% is about no effect
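Cells at 1500/well, incubated overnight, then treated with pinned compounds (dopamine as control) for 90 min at 37 degrees C. DiscoveRx reagent added for 30 - 60 minutes at room temperature; luminescence read.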
RGS4 inh – human RGS4 inhibition. Transcreener GDP fluorescence polarization, RGS4-accelerated GTP hydrolysis. Potency, µM (doses to about 114 µM), without a hit: at the top dose activity change, negative = inhibition, usual class: inhibitors. 390,000 compounds, 0.039% hits; also: potency is read from the fitted curve at half-maximal effect; % is scaled to controls: 0 for no effect and ±100 for the full control effect; nearly all actives have a fitted effect of over 75% in size
Target sequence (P49798 whole entry, looked up): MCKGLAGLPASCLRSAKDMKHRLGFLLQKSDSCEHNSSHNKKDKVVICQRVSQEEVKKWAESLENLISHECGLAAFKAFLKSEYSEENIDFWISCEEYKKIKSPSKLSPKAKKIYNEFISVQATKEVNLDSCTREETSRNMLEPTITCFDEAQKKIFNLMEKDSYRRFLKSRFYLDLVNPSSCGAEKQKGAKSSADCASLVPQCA
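MLSMR compounds (23 nl, pin-transferred) preincubated 10 min at room temperature with a 500nM (2x) first reagent, then RGS4 at 900nM (2x) plus Transcreener GDP mix added; fluorescence polarization (620/688 nm) read before and after 90 min at 30 °C.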
Starred values were filed as active, the others as inactive; i = inactive; ? = inconclusive; / = not tested or not shown; [ ] = dose if it differs, or a comment. Unless noted, calls follow the shape of the dose curve; as a rule, active = well fitted curve in the direction sought with a large enough effect; inconclusive = small, poorly fitted or top-dose-only effect, or another doubt; inactive = no such curve, though single readings can be large; an effect the other way counts as inactive or inconclusive.

SMILES | DRD3 antagonist | B2AR arrestin | BRCA1 expr act | PTHR1 agonist | DRD3 agonist | RGS4 inh
CCC12CN3CC(CC)(CN(C1)C3c1ccccn1)C2=O (configuration not stated) | / | / | / | -20% | 9 | 14%
CCC1C2CC3C4N(C)c5ccccc5C45CC(C2C5O)N3[C@@H]1O (some centres not stated) | -70* | 0% | 8% | i | -21 | -5%
CCOc1ccccc1N1C(=O)NC(=O)/C(=C/c2ccc3c4c(cccc24)CC3)C1=O | -52* | -1% | 0% | -29%[57.5 µM] | 1 | ?
O=c1[nH]c(=O)n(-c2cccc3ccccc23)c(O)c1C=NCc1ccc2c(c1)OCO2 | -63* | 0% | 2% | 4%[57.5 µM] | -1 | -5%
O=C1NC[C@H](CCCCN2C[C@@H](Cc3ccccc3)N(CCC3CCCCC3)C(=O)C2=O)N(CCC2CCCCC2)C1=O | -15 | / | 19% | -93% | -7 | /
CCOC(=O)C1=C(CN2CCN(c3ccc(C)cc3C)CC2)NC(=O)NC1c1ccc(OC)cc1 (configuration not stated) | / | / | / | -86% | 0 | -6%
Cc1ccc(C)c(NC(=O)Cn2nc(C)c3nn(-c4ccc(Cl)cc4)c(C)c3c2=O)c1 | / | / | / | -71% | 10 | -7%
COc1cc(CNCCc2c[nH]c3ccccc23)cc(OC)c1OC | 3 | / | -32% | -22% | -1 | /
Cc1cccc(OCC(=O)N2CCN(Cc3ccncc3)CC2)c1 | -77* | 0% | 13% | -23%[57.5 µM] | -6 | -27%
CCCCn1c(O)c(C(C)=NCCCN(C)C)c(=O)[nH]c1=O | -7 | -2% | 2% | -9%[57.5 µM] | -1 | 14%
O=C(CCCN1CCC(n2c(=O)[nH]c3ccccc32)CC1)c1ccc(F)cc1 | -103* | 0% | 0% | -70% | -45 | 0%
O=[N+]([O-])c1ccc(N2CCCC(C(F)(F)F)C2)c2ccncc12 (configuration not stated) | 17 | 0% | -64% | -36% | 32* | -25%
O=P(Nc1cccc(Cl)c1)(Oc1ccccc1)Oc1ccccc1 | 21 | 0% | -33% | -14% | 32* | -11%
c1ccc2c(CN3CCOCC3)c[nH]c2c1 | -22 | -2% | 0% | -2% | -3 | -4%
COc1ccc(-c2cnnn2-c2ccc(NC(=O)c3ccc(S(=O)(=O)N(C)C)cc3)cc2)cc1 | / | / | / | -51% | 9 | 4%
CCCN1CCC[C@H](c2cccc(O)c2)C1 | 16 | 0% | 1% | i | 121* | 15%[56.9 µM]
Cc1ccc(NC(=O)c2ncn(CCCNCCN3CCOCC3)n2)cc1C | 0 | / | 11% | 10% | 15 | 6%
COc1ccc(C(C)=O)cc1CN1CC=C(c2ccccc2)CC1 | -101* | -1% | -25% | -1% | -19 | -3%
O=C(c1ccc(C(F)(F)F)cc1)C1CCCN(C2CCSCC2)C1 (configuration not stated) | -57* | -1% | -24% | i | -18 | 2%
CN1C[C@H](C(=O)N[C@]2(C)O[C@@]3(O)[C@@H]4CCCN4C(=O)[C@H](Cc4ccccc4)N3C2=O)C[C@@H]2c3cccc4[nH]cc(c34)C[C@H]21 | / | / | / | / | 2 | ?
C=C(C)[C@@]12OC3(c4ccccc4)O[C@@H]1C1[C@@H]4O[C@]4(CO)[C@@H](O)[C@]4(O)C(=O)C(C)=C[C@H]4[C@@]1(O3)[C@H](C)[C@H]2OC(=O)/C=C/C=C/c1ccccc1 (some centres not stated) | -61* | / | ? | -83% | -6 | 9%
O=C(c1cc(F)ccc1F)C1CCCN(Cc2cc(Cl)ccc2O)C1 (configuration not stated) | ? | -1% | -34% | -23% | -15 | 1%
CC(=O)O[C@H]1C[C@H](O[C@H]2[C@@H](O)C[C@H](O[C@H]3[C@@H](O)C[C@H](OC4CC[C@@]5(C)C(CC[C@@H]6[C@@H]5CC[C@]5(C)[C@@H](C7=CC(=O)OC7)[C@@H](O)C[C@]65O)C4)O[C@@H]3C)O[C@@H]2C)O[C@H](C)[C@H]1O[C@@H]1O[C@H](CO)[C@@H](O)[C@H](O)[C@H]1O (some centres not stated) | / | / | / | / | 6 | /
CN(CC(=O)N1CCc2ccccc21)S(=O)(=O)c1cccs1 | 13 | 0% | 4µM* | -10% | 9 | 19%
c1ccc(CN2CCc3nc4ccccc4cc3C2)cc1 | -10 | -1% | 10µM* | -41% | 60* | 7%
COc1ccccc1N1CCN(Cc2ccc(Cl)cc2Cl)CC1 | -85* | 0% | 3% | -3%[57.5 µM] | -29 | -13%
CC1(C(=O)O)CCCC2(C)c3cc(O)ccc3CCC12 (configuration not stated) | -8 | / | -2% | i | -1 | 37%
